# Inconclusive results are not listed. A call without a number means that no potency is given here. For some of these results: Potency and affinity values are given separately. The source made the active and inactive calls.
# Columns and labels:
# [1] = Ebola virus entry assay, green channel fluorescence
# [2] = Ebola virus entry assay, blue channel fluorescence
# [3] = Ebola virus entry assay, reporter ratio channel; AC50: Channel type: primary unless noted; outcome: Channel type: primary unless noted
# [4] = Ebola virus entry assay, blue channel (ratio component)
# [5] = Ebola virus entry reporter assay, green channel fluorescence
# [6] = Ebola virus entry cell assay, ratio channel
# [7] = Immunotoxin (HA22) sensitization/mitigation study. Vehicle arm (PBS) (AID 1159510); conditions: cancer cells viability with PBS vehicle (HA22 study); series mostly up to 46.1 µM; further: potency means the concentration at half of the fitted maximal effect
# [8] = Immunotoxin (SS1P) sensitization/mitigation study. Vehicle arm (DMEM) (AID 1159513); conditions: cell viability with vehicle (DMEM); series mostly up to 46.1 µM; further: potency means the concentration at half of the fitted maximal effect
# [9] = qHTS assay for measurement of the activity of small molecule inhibitors on Zika virus induced Caspase-3 activity in human iPSC derived neural progenitor cells (hNPCs) (AID 1224857; active means well fitted inhibition curve with a large enough effect; further: nearly all actives have a fitted effect of over 65% in size); conditions: hNPCs ZIKV-induced caspase-3/7, Caspase-Glo luminescence, 6 h; series mostly up to 45.7 µM
# Summary of the method: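 Human iPSC-derived neural progenitor cells pretreated 1 hr with compounds, then infected with Zika virus (2 FFU/cell) for 6 hours at 37 C. Caspase-3/7 measured by Caspase-Glo luminescence; % inhibition calculated from induction scaled to uninfected (0%) and infected (100%) wells.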
# [10] = High-throughput drug toxicity screening in the BPDCN cell line Cal-1 (AID 1224825); conditions: Cal-1 BPDCN cell viability, qHTS; at 45.8 µM (top of the series) unless noted
# Summary of the method: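 CellTiter-Glo luminescence after 48 h compound exposure; percent activity scaled with DMSO as 100% and bortezomib (9.2 uM final) as 0%. Cal-1 cells seeded at 500/well in RPMI, 10% FBS, no phenol red.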
smiles,measurement,setting,value
COc1cc(C(=O)NS(=O)(=O)c2ccccc2C)ccc1Cc1cn(C)c2ccc(NC(=O)OC3CCCC3)cc12,outcome,[1],inactive
same,outcome,[2],inactive
same,outcome,[3],inactive
same,outcome,[4],inactive
same,outcome,[5],inactive
same,outcome,[6],inactive
Nc1ccc(S(=O)(=O)c2ccc(N)cc2)cc1,outcome,[1],inactive
same,outcome,[2],inactive
same,outcome,[3],inactive
same,outcome,[4],inactive
same,outcome,[5],inactive
same,outcome,[6],inactive
NC(=O)N1c2ccccc2C=Cc2ccccc21,outcome,[1],inactive
same,outcome,[2],inactive
same,outcome,[3],inactive
same,outcome,[4],inactive
same,outcome,[5],inactive
same,outcome,[6],inactive
O=C(N[C@H](CO)[C@H](O)c1ccc([N+](=O)[O-])cc1)C(Cl)Cl,outcome,[1],inactive
same,outcome,[2],inactive
same,outcome,[3],inactive
same,outcome,[4],inactive
same,outcome,[5],inactive
same,outcome,[6],inactive
C#CCN[C@@H]1CCc2ccccc21,outcome,[1],inactive
same,outcome,[2],inactive
same,outcome,[3],inactive
same,outcome,[4],inactive
same,outcome,[5],inactive
same,outcome,[6],inactive
S=c1nc[nH]c2nc[nH]c12,outcome,[1],inactive
same,outcome,[2],inactive
same,outcome,[3],inactive
same,outcome,[4],inactive
same,outcome,[5],inactive
same,outcome,[6],inactive
same,Potency,[7],0.605 µM (active)
same,Potency,[8],0.605 µM (active)
C[N+]1(C)CCCC(OC(=O)C(O)(c2ccccc2)c2ccccc2)C1 (stereo unspecified),outcome,[1],inactive
same,outcome,[2],inactive
same,outcome,[3],inactive
same,outcome,[4],inactive
same,outcome,[5],inactive
same,outcome,[6],inactive
COc1c(N2C[C@@H]3CCCN[C@@H]3C2)c(F)cc2c(=O)c(C(=O)O)cn(C3CC3)c12,outcome,[1],inactive
same,outcome,[2],inactive
same,outcome,[3],inactive
same,outcome,[4],inactive
same,outcome,[5],inactive
same,outcome,[6],inactive
CN=C(NC#N)NCCSCc1nc[nH]c1C,outcome,[1],inactive
same,outcome,[2],inactive
same,outcome,[3],inactive
same,outcome,[4],inactive
same,outcome,[6],inactive
NC(N)=Nc1nc(CSCC/C(N)=N/S(N)(=O)=O)cs1,outcome,[1],inactive
same,outcome,[2],inactive
same,outcome,[3],inactive
same,outcome,[4],inactive
same,outcome,[6],inactive
CO[C@@]1(NC(=O)Cc2cccs2)C(=O)N2C(C(=O)O)=C(COC(N)=O)CS[C@@H]21,outcome,[1],inactive
same,outcome,[2],inactive
same,outcome,[3],inactive
same,outcome,[4],inactive
same,outcome,[5],inactive
same,outcome,[6],inactive
CC(C)N(CCC(C(N)=O)(c1ccccc1)c1ccccn1)C(C)C (stereo unspecified),outcome,[1],inactive
same,outcome,[2],inactive
same,outcome,[3],inactive
same,outcome,[4],inactive
same,outcome,[5],inactive
same,outcome,[6],inactive
same,outcome,[9],inactive
CC(C)(C(=O)c1cccnc1)c1cccnc1,outcome,[1],inactive
same,outcome,[3],inactive
same,outcome,[4],inactive
NC(=O)c1cnccn1,outcome,[1],inactive
same,outcome,[2],inactive
same,outcome,[3],inactive
same,outcome,[4],inactive
same,outcome,[6],inactive
O=C(O)CCCc1ccc(N(CCCl)CCCl)cc1,outcome,[1],inactive
same,outcome,[2],inactive
same,outcome,[3],inactive
same,outcome,[4],inactive
same,outcome,[6],inactive
same,viability (% of control),[10],11.8%
same,outcome,[9],inactive
CN(C)C(=O)COC(=O)Cc1ccc(OC(=O)c2ccc(N=C(N)N)cc2)cc1,outcome,[1],inactive
same,outcome,[3],inactive
same,outcome,[4],inactive
N=C(N)N1CCc2ccccc2C1,outcome,[1],inactive
same,outcome,[3],inactive
CN1C(CSCC(F)(F)F)Nc2cc(Cl)c(S(N)(=O)=O)cc2S1(=O)=O (stereo unspecified),outcome,[1],inactive
same,outcome,[2],inactive
same,outcome,[3],inactive
same,outcome,[4],inactive
same,outcome,[6],inactive
c1ccc2c(CC3=NCCN3)cccc2c1,outcome,[1],inactive
same,AC50,[3],39.8 µM (active)
Cc1cccc(C)c1OCC(=O)N[C@@H](Cc1ccccc1)[C@@H](O)C[C@H](Cc1ccccc1)NC(=O)[C@H](C(C)C)N1CCCNC1=O,outcome,[1],inactive
same,AC50,[3],39.8 µM (active)
CN/C(=C\[N+](=O)[O-])NCCSCc1csc(CN(C)C)n1,outcome,[1],inactive
same,outcome,[2],inactive
same,outcome,[3],inactive
same,outcome,[4],inactive
same,outcome,[6],inactive
CO[C@]12C[C@@H](COC(=O)c3cncc(Br)c3)CN(C)[C@@H]1Cc1cn(C)c3cccc2c13,outcome,[1],inactive
same,AC50,[3],20 µM (active)
O=C(NCC1CCCCN1)c1cc(OCC(F)(F)F)ccc1OCC(F)(F)F (stereo unspecified),outcome,[1],inactive
same,AC50,[3],35.5 µM (active)
CNNCc1ccc(C(=O)NC(C)C)cc1,outcome,[1],inactive
same,outcome,[2],inactive
same,outcome,[3],inactive
same,outcome,[4],inactive
same,outcome,[6],inactive
CC(CN(C)C)C(C)(O)Cc1ccc(Cl)cc1 (stereo unspecified),outcome,[1],inactive
same,AC50,[3],28.2 µM (active)
Cc1onc(-c2ccccc2)c1-c1ccc(S(N)(=O)=O)cc1,outcome,[1],inactive
same,outcome,[3],inactive
same,outcome,[4],inactive
Nc1ncn([C@H]2C[C@H](O)[C@@H](CO)O2)c(=O)n1,outcome,[1],inactive
same,outcome,[2],inactive
same,outcome,[3],inactive
same,outcome,[4],inactive
same,outcome,[6],inactive
CN1C(C(=O)Nc2ccccn2)=C(O)c2ccccc2S1(=O)=O,outcome,[1],inactive
same,outcome,[2],inactive
same,outcome,[3],inactive
same,outcome,[4],inactive
same,outcome,[6],inactive
Cc1nnc(SCC2=C(C(=O)O)N3C(=O)[C@@H](NC(=O)Cn4cnnn4)[C@H]3SC2)s1,outcome,[1],inactive
same,outcome,[2],inactive
same,outcome,[3],inactive
same,outcome,[4],inactive
same,outcome,[6],inactive
CCc1cc(C(N)=S)ccn1,outcome,[1],inactive
same,outcome,[2],inactive
same,outcome,[3],inactive
same,outcome,[4],inactive
same,outcome,[6],inactive
NS(=O)(=O)c1cc(C2(O)NC(=O)c3ccccc32)ccc1Cl (stereo unspecified),outcome,[1],inactive
same,outcome,[2],inactive
same,outcome,[3],inactive
same,outcome,[4],inactive
same,outcome,[6],inactive
CCN1CC(CCN2CCOCC2)C(c2ccccc2)(c2ccccc2)C1=O (stereo unspecified),outcome,[1],inactive
same,outcome,[2],inactive
same,outcome,[3],inactive
same,outcome,[4],inactive
same,outcome,[6],inactive

# Reference: PubChem BioAssay (NCATS)
